Test results taken from PubChem BioAssay (NCATS).
Records with an inconclusive call do not appear. Active and inactive are the calls of the source. Calls follow the shape of the dose curve; as a rule, active = well fitted curve in the direction sought with a large enough effect; inconclusive = small, poorly fitted or top-dose-only effect, or another doubt; inactive = no such curve, though single readings can be large; an effect the other way counts as inactive or inconclusive.

How the values were obtained:
[1] = Quantitative High-Throughput drug screen in 47 multiple myeloma cell lines against the NCATS MIPE library collection: ARD_JJKsccE7 cell viability assay (AID 1918929; also: potency is read from the fitted curve at half-maximal effect)
Method in brief: (§1)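 Relative luminescence from CellTiter-Glo served as the viability signal, referenced to DMSO-treated (100%) and cell-free medium (0%) controls. Treatment lasted 48 hours at 37C with 500 cells per well.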

[2] = Quantitative High-Throughput drug screen in 47 multiple myeloma cell lines against the NCATS MIPE library collection: KHM11_PLB cell viability assay (AID 1918962); also: nearly all actives have a fitted effect of over 35% in size; also: potency is read from the fitted curve at half-maximal effect
Method in brief: (§2)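 Inhibition of cell viability is measured here. Each line was plated at 500 cells per well, treated with MIPE 4.0 drugs, kept 48 hours at 37C, then assayed for ATP content by CellTiter-Glo luminescence.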

[3] = Quantitative High-Throughput drug screen in 47 multiple myeloma cell lines against the NCATS MIPE library collection: INA6_PLB cell viability assay (AID 1918965; also: potency is read from the fitted curve at half-maximal effect; nearly all actives have a fitted effect of over 55% in size)
Method in brief: (§3)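 qHTS of the MIPE 4.0 collection: 500 myeloma cells/well, 48 h drug exposure at 37C in 5% CO2, then CellTiter-Glo for 5 min at room temperature before luminescence reading.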

[4] = Quantitative High-Throughput drug screen in 47 multiple myeloma cell lines against the NCATS MIPE library collection: JJN3_DSMZ cell viability assay (AID 1918966; also: nearly all actives have a fitted effect of over 50% in size; also: potency is read from the fitted curve at half-maximal effect)
Method in brief: as §1

[5] = Quantitative High-Throughput drug screen in 47 multiple myeloma cell lines against the NCATS MIPE library collection: KMS27_JCRB cell viability assay (AID 1918970); settings: KMS27 myeloma cells, CellTiter-Glo ATP viability, 48 h; viability (% of DMSO): at 45.8 µM (top of the series); also: nearly all actives have a fitted effect of over 30% in size; also: potency is read from the fitted curve at half-maximal effect
Method in brief: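 Myeloma cells (500 per well) were exposed to MIPE 4.0 compounds for 48 h at 37 °C, 5% CO2; viability was read as ATP luminescence with CellTiter-Glo, normalized to DMSO-only (100%) and media-only (0%) wells.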

[6] = Quantitative High-Throughput drug screen in 47 multiple myeloma cell lines against the NCATS MIPE library collection: AMO1_DSMZ cell viability assay (AID 1918927; also: nearly all actives have a fitted effect of over 30% in size; also: potency is read from the fitted curve at half-maximal effect)
Method in brief: as §1

[7] = Quantitative High-Throughput drug screen in 47 multiple myeloma cell lines against the NCATS MIPE library collection: KMM1_JCRB cell viability assay (AID 1918960); also: nearly all actives have a fitted effect of over 30% in size; also: potency is read from the fitted curve at half-maximal effect
Method in brief: (§4)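 Myeloma cells, 500 per well, were exposed to MIPE 4.0 drugs by pin transfer for 48 h at 37 °C, 5% CO2. Viability was read as ATP luminescence with CellTiter-Glo, normalised to DMSO-only (100%) and medium-only (0%) wells.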

[8] = Quantitative High-Throughput drug screen in 47 multiple myeloma cell lines against the NCATS MIPE library collection: JIM3_ECACC cell viability assay (AID 1918963; also: nearly all actives have a fitted effect of over 35% in size; also: potency is read from the fitted curve at half-maximal effect)
Method in brief: as §2

[9] = Quantitative High-Throughput drug screen in 47 multiple myeloma cell lines against the NCATS MIPE library collection: Karpas25_ECACC cell viability assay (AID 1918968; also: nearly all actives have a fitted effect of over 35% in size; also: potency is read from the fitted curve at half-maximal effect)
Method in brief: as §1

[10] = Quantitative High-Throughput drug screen in 47 multiple myeloma cell lines against the NCATS MIPE library collection: EJM_DSMZ cell viability assay (AID 1918926; also: potency is read from the fitted curve at half-maximal effect; nearly all actives have a fitted effect of over 30% in size)
Method in brief: as §1

[11] = Quantitative High-Throughput drug screen in 47 multiple myeloma cell lines against the NCATS MIPE library collection: H1112_PLB cell viability assay (AID 1918967; also: nearly all actives have a fitted effect of over 30% in size; also: potency is read from the fitted curve at half-maximal effect)
Method in brief: as §1

[12] = Quantitative High-Throughput drug screen in 47 multiple myeloma cell lines against the NCATS MIPE library collection: KMS12BM_JCRB cell viability assay (AID 1918971); also: potency is read from the fitted curve at half-maximal effect; nearly all actives have a fitted effect of over 35% in size
Method in brief: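 CellTiter-Glo luminescence (ATP) after 48 h compound exposure, 37C/5% CO2; 500 cells/well; MIPE 4.0 approved/investigational drugs pinned in; DMSO = 100%, media only = 0% viability.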

[13] = Quantitative High-Throughput drug screen in 47 multiple myeloma cell lines against the NCATS MIPE library collection: Karpas620_DSMZ cell viability assay (AID 1918959); also: nearly all actives have a fitted effect of over 30% in size; also: potency is read from the fitted curve at half-maximal effect
Method in brief: as §2

[14] = Quantitative High-Throughput drug screen in 47 multiple myeloma cell lines against the NCATS MIPE library collection: Karpas417_ECACC cell viability assay (AID 1918961); settings: Karpas417 myeloma viability, CellTiter-Glo ATP luminescence, 48 h; viability (% of DMSO): at 45.8 µM (top of the series); also: potency is read from the fitted curve at half-maximal effect
Method in brief: as §3

[15] = Quantitative High-Throughput drug screen in 47 multiple myeloma cell lines against the NCATS MIPE library collection: JIM1_ECACC cell viability assay (AID 1918964)
Method in brief: as §1

[16] = Quantitative High-Throughput drug screen in 47 multiple myeloma cell lines against the NCATS MIPE library collection: KMS12PE_JCRB cell viability assay (AID 1918972); also: nearly all actives have a fitted effect of over 30% in size; also: potency is read from the fitted curve at half-maximal effect
Method in brief: as §3

[17] = Quantitative High-Throughput drug screen in 47 multiple myeloma cell lines against the NCATS MIPE library collection: KMS20_JCRB cell viability assay (AID 1918973); also: nearly all actives have a fitted effect of over 45% in size
Method in brief: as §1

[18] = Quantitative High-Throughput drug screen in 47 multiple myeloma cell lines against the NCATS MIPE library collection: ARP1_JJKsccF8 cell viability assay (AID 1918928; also: potency is read from the fitted curve at half-maximal effect; nearly all actives have a fitted effect of over 40% in size)
Method in brief: as §4

COc1cc([C@@H]2c3cc4c(cc3[C@@H](O[C@@H]3O[C@@H]5CO[C@@H](C)O[C@@H]5[C@H](O)[C@@H]3O)[C@H]3COC(=O)[C@H]23)OCO4)cc(OC)c1O
Potency [1]: inactive
Potency [2]: inactive
Potency [3]: 0.332 µM (active)
Potency [4]: inactive
Potency [5]: 0.418 µM (active)

CC1=C[C@@H]2[C@@H]([C@@H](O)C[C@@]3(C)[C@H]2C[C@@H](C)[C@]3(O)C(=O)CO)[C@@]2(C)Cc3cnn(-c4ccccc4)c3C=C12
Potency [6]: 5.26 µM (active)
Potency [1]: 0.0059 µM (active)
Potency [7]: 0.0105 µM (active)
Potency [8]: 26.4 µM (active)
Potency [4]: 23.5 µM (active)
Potency [9]: 0.0083 µM (active)
Potency [5]: inactive

Nc1ccc(-c2ccc3ncc4ccc(=O)n(-c5cccc(C(F)(F)F)c5)c4c3c2)cn1
Potency [10]: 0.0187 µM (active)
Potency [4]: 0.0235 µM (active)
Potency [11]: 0.0469 µM (active)
Potency [12]: 0.0105 µM (active)

COc1nccc(-c2c(-c3ccc(F)cc3)ncn2C2CCC(O)CC2)n1 (centres undefined)
Potency [1]: 0.0083 µM (active)
Potency [13]: inactive
Potency [7]: inactive
Potency [14]: 4.69 µM (active)
Potency [8]: inactive
Potency [3]: 13.2 µM (active)
Potency [12]: 20.9 µM (active)

CCC[C@H](Nc1nc(-c2ccc(NC(=O)NCC)c(OC)c2)ncc1C)c1cccnc1
Potency [6]: 0.001 µM (active)
Potency [7]: 0.001 µM (active)
Potency [2]: inactive
Potency [4]: 0.0235 µM (active)
Potency [11]: 0.0047 µM (active)
Potency [5]: 0.001 µM (active)

CCOC(=O)c1c(CSc2ccccc2)n(C)c2cc(Br)c(O)c(CN(C)C)c12
Potency [6]: 26.4 µM (active)
Potency [2]: inactive
Potency [3]: 16.6 µM (active)
Potency [4]: 11.8 µM (active)
Potency [11]: 6.62 µM (active)
Potency [9]: 16.6 µM (active)
Potency [5]: 26.4 µM (active)
Potency [12]: 18.7 µM (active)

CCOC(=O)N1c2ccc(C(F)(F)F)cc2[C@@H](N(Cc2cc(C(F)(F)F)cc(C(F)(F)F)c2)C(=O)OC)C[C@H]1CC
Potency [6]: inactive
Potency [1]: inactive
Potency [13]: inactive
Potency [7]: inactive
Potency [15]: inactive
Potency [4]: 5.9 µM (active)
Potency [11]: inactive
Potency [5]: inactive
Potency [16]: inactive

C=CC(=O)Nc1cccc(Sc2nc(Nc3ccc(N4CCN(C)CC4)cc3)ncc2Cl)c1
Potency [10]: 18.7 µM (active)
Potency [4]: 37.2 µM (active)

Nc1nc(Cl)nc2c1ncn2[C@@H]1O[C@H](CO)[C@@H](O)[C@H]1F
Potency [6]: 0.0418 µM (active)
Potency [1]: 0.418 µM (active)
Potency [13]: 0.469 µM (active)
Potency [2]: 0.0148 µM (active)
Potency [8]: 0.418 µM (active)
Potency [4]: 0.372 µM (active)
Potency [9]: 0.526 µM (active)
Potency [16]: 0.833 µM (active)

CC1CCN(c2cc(N3CCN(C)CC3)ccc2NC(=O)c2cc(C#N)c[nH]2)CC1
Potency [13]: inactive
Potency [7]: inactive
Potency [2]: inactive
Potency [8]: inactive
Potency [15]: inactive
Potency [11]: inactive
Potency [9]: inactive
Potency [5]: inactive
Potency [16]: inactive
Potency [17]: inactive

CNc1nc(-c2ccc3c(N)n[nH]c3c2)cc(N2C[C@@H](C(=O)NC3CCCCC3)CC[C@@H]2C)n1
Potency [6]: 20.9 µM (active)
Potency [18]: 11.8 µM (active)
Potency [1]: 8.33 µM (active)
Potency [13]: 20.9 µM (active)
Potency [8]: 6.62 µM (active)
Potency [3]: 2.09 µM (active)
Potency [9]: 2.09 µM (active)
Potency [5]: 10.5 µM (active)

CN1CC(=O)NC1=NC(=O)Nc1cccc(Cl)c1
Potency [6]: inactive
Potency [18]: 20.9 µM (active)
Potency [13]: 5.26 µM (active)
Potency [7]: 4.69 µM (active)
Potency [2]: 14.8 µM (active)
Potency [8]: 13.2 µM (active)
Potency [3]: 14.8 µM (active)
Potency [4]: 8.33 µM (active)
Potency [11]: 16.6 µM (active)
Potency [9]: 5.26 µM (active)
Potency [16]: inactive

CN(C)c1ccc(-c2nc3ncc(Cl)c(N4CCN(CC(=O)Nc5nccs5)CC4)c3[nH]2)cc1
Potency [10]: 5.9 µM (active)
Potency [7]: inactive
Potency [8]: 3.32 µM (active)
Potency [15]: inactive
Potency [4]: 18.7 µM (active)
Potency [9]: 2.64 µM (active)
Potency [12]: 4.18 µM (active)

CC(C)CN(C[C@H](O)[C@H](Cc1ccccc1)NC(=O)O[C@H]1CCOC1)S(=O)(=O)c1ccc(N)cc1
Potency [6]: inactive
Potency [13]: inactive
Potency [7]: inactive
Potency [4]: 1.87 µM (active)
Potency [11]: 18.7 µM (active)
Potency [5]: inactive
Potency [16]: inactive
